# Results reported in PubChem BioAssay (NCI).
# Compounds without any hit were thinned out: in the full panel of roughly 83,000, 20% have a hit.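 Compound tested at a single concentration for 48 hours in 96-well plates; a percent growth value below 10 was scored as active.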 A number with no mark means an inactive call. Activity calls are given as the source filed them.
# What was measured:
# Experiment in all cases: NCI-60 one-dose screen, 48 h (100 = growth as untreated, 0 = no growth, -100 = all killed)
# Details in all cases: 10 µM unless noted
# NCI-H23 lung = system: NCI-H23 lung
# NCI-H226 lung = system: NCI-H226 lung
# NCI-H322M lung = system: NCI-H322M lung
# HOP-62 NSCLC = system: HOP-62 NSCLC
# NCI-H460 lung = system: NCI-H460 lung
# HOP-92 NSCLC = system: HOP-92 NSCLC
# NCI-H522 lung = system: NCI-H522 lung
# A549/ATCC NSCLC = system: A549/ATCC NSCLC
# 786-0 renal = system: 786-0 renal
# COLO 205 colon = system: COLO 205 colon
# DU-145 prostate = system: DU-145 prostate
# K-562 leukemia = system: K-562 leukemia
# MALME-3M melanoma = system: MALME-3M melanoma
# MDA-MB-231 breast = system: MDA-MB-231 breast
# RXF 393 renal = system: RXF 393 renal
# SF-268 CNS = system: SF-268 CNS
# SF-295 CNS = system: SF-295 CNS
# SF-539 CNS = system: SF-539 CNS
# UACC-257 melanoma = system: UACC-257 melanoma
# M14 melanoma = system: M14 melanoma
SMILES,growth (NCI-H23 lung),growth (NCI-H226 lung),growth (NCI-H322M lung),growth (HOP-62 NSCLC),growth (NCI-H460 lung),growth (HOP-92 NSCLC),growth (NCI-H522 lung),growth (A549/ATCC NSCLC),growth (786-0 renal),growth (COLO 205 colon),growth (DU-145 prostate) [%],growth (K-562 leukemia),growth (MALME-3M melanoma),growth (MDA-MB-231 breast),growth (RXF 393 renal),growth (SF-268 CNS),growth (SF-295 CNS),growth (SF-539 CNS),growth (UACC-257 melanoma),growth (M14 melanoma)
C1=C(N2CCCC2)CCC1,100%,109%,109%,103%,93.2%,65.8%,94.6%,99%,105%,124%,108,120%,100%,98.8%,93.1%,107%,104%,87.4%,89.8%,96.2%
COC1C[C@H](O[C@@H]2C[C@H](O[C@@H]3C[C@H](O[C@@H]4C(=O)c5c(cc6cc(O[C@H]7C[C@@H](O[C@H]8C[C@@H](O)[C@H](O)C(C)O8)[C@H](O)C(C)O7)c(C)c(O)c6c5O)C[C@H]4C(OC)C(=O)[C@@H](O)[C@@H](C)O)OC(C)[C@H]3O)OC(C)[C@@H]2O)OC(C)[C@@H]1O (stereo not given in full),-1.75% (active),3.22% (active),6.22% (active),-7.62% (active),6.26% (active),-12.1% (active),-33.1% (active),1.74% (active),-5.74% (active),-78.3% (active),14,4.88% (active),-59.4% (active),-7.44% (active),-50.9% (active),18.3%,7.37% (active),-8.29% (active),-37.3% (active),-22.7% (active)
N#Cc1c(N)nnn1Cc1cc(=O)oc2c1ccc1ccccc12,93.2%,83.9%,102%,101%,101%,87.8%,78.1%,91.1%,102%,112%,105,93.6%,103%,86.7%,104%,98%,109%,113%,97.7%,101%
CCCCCCNC(=O)Oc1ccc(/C(=C(/C)Cc2ccc(OC)cc2)c2ccc(OCCCN(C)C)cc2)cc1,70.7%,90.5%,70.5%,76%,-52.7% (active),25%,36.4%,31.9%,44.5%,-84% (active),48.9,-51.8% (active),-51.2% (active),32.6%,31.2%,60.8%,10.5%,40.7%,-6.6% (active),-63.9% (active)
Nc1c(C(=O)Nc2ccccc2Cl)sc2nc3c(cc12)C(O)CCC3 (stereo not given),44.2%,52.8%,60.2%,41.8%,24.5%,46.4%,-33.7% (active),25.4%,48.1%,4.09% (active),14.4,10.9%,76.2%,58.2%,19.6%,65.6%,22.8%,3.94% (active),56.8%,19.9%
OCCOCCN(Cc1ccccn1)Cc1cc(I)cc(I)c1O,90.2%,83.1%,82.9%,84.9%,59.5%,90.2%,74.4%,88.5%,85.2%,107%,87.8,107%,87.8%,96%,81.1%,81.4%,59.3%,90.8%,104%,81.1%
Fc1ccc(-c2nn(-c3ccccc3)cc2-c2nc3ccccc3o2)cc1,65.8%,84.4%,107%,48.7%,37.5%,91.2%,82.3%,55.3%,88.3%,140%,90.1,37.5%,63.6%,59.1%,105%,58.5%,45.4%,91.7%,102%,48.2%
C=C(C)[C@@H]1CC[C@]2(C(=O)NCC#CCN3CCN(C)CC3)CC[C@]3(C)[C@H](CC[C@@H]4[C@@](C)(CCC#N)[C@H](C(=C)C)CC[C@]43C)[C@@H]12,75.7%,57.6%,74.9%,65.6%,26.4%,8.35% (active),68.5%,49.6%,54.5%,57.8%,57.5,2.05% (active),56.9%,42.1%,39.8%,62.4%,94.2%,66%,56.7%,5.09% (active)
COc1ccc2nc(NC(=O)CSc3nnc4n3S(=O)(=O)c3ccccc3N4C)sc2c1,94.9%,103%,102%,97.9%,112%,90.5%,70.9%,77.9%,103%,138%,115,91.2%,120%,94.5%,-29.4% (active),95.8%,127%,106%,82.4%,101%
CCCCCCC1(C)NCCO1 (stereo not given),99.1%,103%,87.3%,105%,106%,102%,100%,99.4%,102%,102%,111,104%,105%,104%,118%,93.6%,102%,110%,99%,104%
CC(C)=CCC[C@](C)(O)[C@H]1CC[C@]2(C)[C@@H]1CC[C@@H]1[C@@]3(C)Cc4nccnc4C(C)(C)[C@@H]3CC[C@]12C,66.9%,74.6%,100%,94.6%,73.6%,93.2%,62.8%,46.3%,78.6%,76.3%,70.9,63.2%,66.4%,74.4%,94.3%,86.5%,95.2%,76.3%,75.7%,71.4%
N#Cc1c(-c2cccs2)cc(-c2cccnc2)[nH]c1=O,102%,98.5%,96.8%,90.3%,110%,104%,98.7%,97.8%,103%,97.2%,109,98.2%,104%,105%,101%,100%,101%,95.5%,97.1%,106%
OCCNCCCOc1ccc2ncnc(Nc3ccc(Oc4cccc(C(F)(F)F)c4)c(Cl)c3)c2c1,63.8%,85.2%,21.5%,66.5%,-82.5% (active),40.5%,30.8%,23.8%,-4.05% (active),-27.7% (active),16.3,1.39% (active),41.1%,-18% (active),-49.3% (active),56%,39.7%,-46.3% (active),54.9%,-60.3% (active)
Cc1cc2c(O)c(-c3cccc(Cl)c3)c3sc(=O)oc3c2cc1C,12%,42.9%,59.8%,76.7%,24.9%,-31.3% (active),12.7%,69.1%,78.8%,115%,48.1,17.2%,58.4%,53.9%,63.5%,48.7%,66%,54.3%,39.6%,51.9%
COc1ccc(/C=C2\COc3ccc(O)c(O)c3C2=O)cc1,33.2%,67.4%,47.9%,10.8%,19.2%,-6.45% (active),-60.5% (active),38.1%,-40.9% (active),66.2%,19.4,13.4%,-26.3% (active),-11.4% (active),2.29% (active),2.86% (active),48.5%,-36.9% (active),14.8%,8.06% (active)
c1ccc(CNc2c3ccccc3nc3ccccc23)cc1,41.2%,51.7%,46.3%,46%,10.3%,25.9%,56.8%,28.5%,34.3%,7.29% (active),48.6,12.3%,37.4%,57.9%,41.9%,62.6%,37.6%,24%,52.7%,32.3%
